Assay [1] relates to CRL-7250. The assay is described as follows: Cytotoxic Profiling of Annotated Libraries Using Quantitative High-Throughput Screening (AID 1296008). Further: potency means the concentration at half of the fitted maximal effect. On max response: on the % scale 0 is the no-effect control and ±100 the full control effect. The conditions noted are these: Five cell lines viability, CellTiter-Glo ATP luminescence, 48-72 h; max response: active compounds read low. An outline of the steps: (§1)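 Cytotoxicity was measured as CellTiter-Glo ATP luminescence, read after 10 min at room temperature. Compound treatment of the cells lasted 48 or 72 hr at 37 degrees Celsius in a qHTS format.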
For orientation: Cellular ATP, detected with luciferase, serves as a proxy for viable cell number.

The subject of assay [2] is HEK293. The description is as above. The conditions noted are these: Five cell lines viability, CellTiter-Glo ATP luminescence, 48-72 h; max response: active compounds read low. The method in brief:
as §1

The subject of assay [3] is HaCat. Described as above. The conditions noted are these: Five cell lines viability, CellTiter-Glo ATP luminescence, 48-72 h; max response: active compounds read low. An outline of the steps:
as §1

In assay [4] the test system is KB-3-1. The assay is described as above. The conditions noted are these: Five cell lines viability, CellTiter-Glo ATP luminescence, 48-72 h; max response: active compounds read low. The method in brief: as §1
Assay [5] has as its system NIH3T3. Described as above. The settings on record: Five cell lines viability, CellTiter-Glo ATP luminescence, 48-72 h; max response: active compounds read low. The method in brief: as §1
For assay [6], the system named is HACAT. The assay is described as follows: qHTS assay to identify novel small-molecules to repurpose for Merkel cell carcinoma treatment (AID 1296009). The settings on record: MCC and control cell lines, CellTiter-Glo viability, 72 h; series mostly up to 44.8 µM. The method in brief: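 Cell viability measured by CellTiter-Glo following 72 hr compound treatment at 37 degree celsius, with NPC and MIPE libraries tested in 8- and 11-point concentration series.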

Inconclusive results are not listed. A number with no mark means an inactive call. Activity calls are given as the source filed them. The call rests on the fitted dose curve; in most records, active means well fitted inhibition curve with a large enough effect; inconclusive means small, poorly fitted or top-dose-only effect; inactive means flat fitted curve, though single readings scatter.
Further: nearly all actives have a fitted effect of over 60% in size.

On to `COC(=O)C1=CO[C@@H](O[C@@H]2O[C@H](CO)[C@@H](O)[C@H](O)[C@H]2O)C2C1C(=O)C[C@H]2C` (stereo partly drawn), for which the figures for the max response in assay [1], in assay [2] and in assay [5] were -1.68%, -7.74% and 2.63%, respectively. Further, the compound was classed as inactive in assay [3] and in assay [4]. The Potency result in assay [6] was “inactive”.
Take `CCCC1(c2ccccc2)NC(=O)N(CC(=O)N(C)Cc2c(F)cccc2Cl)C1=O` (stereo not drawn): the max response in assay [1] is -1.75%; in assay [2] it was -6.56%; in assay [4], -1.57%; in assay [5] it was -2.22%.
As to `CC(=O)O[C@@H]1C[C@H](O)[C@@]23CO[C@H](O)[C@]1(C)C2C[C@@H](O)[C@]1(C)C3C(=O)[C@H](OC(C)=O)[C@@]2(C)[C@H](c3ccoc3)C[C@H]3O[C@]321` (stereo partly drawn), the Potency in assay [1] is 485 nM (active); in assay [2], 343 nM (active); in assay [4], 137 nM (active); in assay [5] it was 432 nM (active).
For `CC1=CC(=O)[C@H]2C(C)(C)CCC[C@]2(C)[C@@]1(O)CO`, the max response was -8.81% in assay [1], -15.2% in assay [2], 7.19% in assay [4] and 3.55% in assay [5].
In the case of `COc1cc2c(cc1OC)N1C(=O)C[C@]34C=CCN5CC[C@@H]2[C@@H](CC3)[C@]514`, the result in assay [1] was inactive. Also, the max response in assay [2] was -26.4%; in assay [4], 7.8%; in assay [5], -2.04%.
In the case of `Nc1nccn2c(C3CCC(C(=O)O)CC3)nc(-c3cc4cccc(Cl)c4[nH]3)c12` (stereo not drawn), the Potency is 1460 nM (active) in assay [1], 5170 nM (active) in assay [2], 1840 nM (active) in assay [4] and 7310 nM (active) in assay [5].
The like results for `Nc1nc2c(c(=O)[nH]1)C[C@@H](CCc1ccc(C(=O)N[C@@H](CCC(=O)O)C(=O)O)cc1)CN2` were, in that order, 116 nM (active), 206 nM (active), 58 nM (active) and 103 nM (active).
In the case of `COC(=O)C[C@H]1C(C)(C)[C@H](OC(=O)C(C)C)[C@@]2(O)C(=O)[C@]1(C)C1CC[C@]3(C)C(CC(=O)O[C@H]3c3ccoc3)[C@]13O[C@@H]32` (stereo partly drawn), in assay [1], the compound was classed as inactive. Besides, the max response in assay [2] is -5.5%; in assay [4], 8.04%; in assay [5] it was 3.21%.
Regarding `COC(=O)CC1CC(c2ccc(O)cc2)=NO1` (stereo not drawn), the max response in assay [1] was -3.02%; in assay [2], 0.726%; in assay [4], -14.5%; in assay [5], -0.902%.
Take `CC1(C)CCC2(C(=O)OC3OC(CO)C(O)C(O)C3O)CCC3(C)C(=CCC4C5(C)CCC(O)C(C)(C(=O)O)C5CCC43C)C2C1O` (stereo not drawn): the max response was 3.57% in assay [1], 4.09% in assay [2], 1.65% in assay [4] and 0.934% in assay [5].
`CS(=O)(=O)c1ccc([C@H](CC2CCCC2)C(=O)Nc2nccs2)cc1`: the max response in assay [1] was 1.1%; in assay [2], -58%; in assay [5] it was -48.7%. Further, the call in assay [4] was inactive.
Regarding `Nc1ncnc2c([C@@H]3N[C@H](CO)[C@@H](O)[C@H]3O)c[nH]c12`, the max response in assay [1] is -1.11%; in assay [2], 1.17%; in assay [4], 5.62%; in assay [5] it was -4.07%.
With `CC#CC(=O)N1CCC[C@H]1c1nc(-c2ccc(C(=O)Nc3ccccn3)cc2)c2c(N)nccn12`, the max response is -4.15% in assay [1], -0.695% in assay [2] and -4.42% in assay [5]. Also, in assay [4], the compound was called inactive.
In the case of `CC(=O)N[C@@H](C(=O)O[C@H]1CCC(C)(C)[C@@H]2CCC3=C(COC3=O)[C@@]12C)C(C)C`, the max response in assay [1] is -2.03%; in assay [2] it was 1.75%; in assay [4] it was -11.9%. For the same compound, the result in assay [5] was inactive.
